The values below come from PubChem BioAssay (Tox21).

Assay [1] can be described thus: qHTS assay to test for compound auto fluorescence at 535 nm (green) in HEK293 cells (AID 720680). Also: % is scaled to controls: 0 for no effect and ±100 for the full control effect.
Assay [2] in a line: qHTS assay to test for compound auto fluorescence at 460 nm (blue) in HEK293 cell free culture (AID 720681). Also: % is scaled to controls: 0 for no effect and ±100 for the full control effect. The method in brief:
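Compounds were added to cell-free DMEM with 10% FBS and fluorescence read directly. The blue channel used 405 nm excitation and 460 nm emission, with triamterene as the reference fluorophore.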

Assay [3] is described as follows: qHTS assay to test for compound auto fluorescence at 535 nm (green) in HEK293 cell free culture (AID 720682). Also: % is scaled to controls: 0 for no effect and ±100 for the full control effect. The method in brief:
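Compounds were pin-transferred into cell-free DMEM with 10% FBS, and green fluorescence was read at excitation 485 nm and emission 535 nm. Intensities were expressed as fluorescein-equivalent values.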
For orientation: qHTS replaces the single test concentration by a dilution series.

A short description of assay [4]: qHTS assay to test for compound auto fluorescence at 590 nm (red) in HEK293 cell free culture (AID 720683). Also: % is scaled to controls: 0 for no effect and ±100 for the full control effect. The essentials: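 Cell-free wells of DMEM with 10% FBS received compound, and intrinsic fluorescence was read at excitation/emission 540/590 nm. Values expressed as equivalence to Rose Bengal sodium.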
Assay [5] can be described thus: qHTS assay to test for compound auto fluorescence at 590 nm (red) in HepG2 cell free culture (AID 720684). Also: % is scaled to controls: 0 for no effect and ±100 for the full control effect. The essentials: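 Compounds are added to culture medium (MEM, 10% FBS) lacking cells, then fluorescence is read at excitation 540 nm, emission 590 nm, with Rose Bengal sodium as the equivalency standard.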
Assay [6] is described as follows: qHTS assay to test for compound auto fluorescence at 460 nm (blue) in HepG2 cell free culture (AID 720685). Also: % is scaled to controls: 0 for no effect and ±100 for the full control effect. The method in brief:
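Compound (23 nL) or DMSO pinned into cell-free MEM with 10% FBS; blue fluorescence read at 405/460 nm excitation/emission, expressed as auto-fluorescence equivalency to triamterene.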

A short description of assay [7]: qHTS assay to test for compound auto fluorescence at 535 nm (green) in HepG2 cell free culture (AID 720686). Also: % is scaled to controls: 0 for no effect and ±100 for the full control effect.
A short description of assay [8]: qHTS assay to test for compound auto fluorescence at 460 nm (blue) in HepG2 cells (AID 720687). Also: % is scaled to controls: 0 for no effect and ±100 for the full control effect. The method in brief:
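HepG2 cells in MEM with 10% FBS, attached overnight at 37 C, were exposed to compound or DMSO for 1 hr at 37 C, 5% CO2. Blue fluorescence was read at 405/460 nm, with triamterene as reference fluorophore.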

Assay [9] is described as follows: qHTS assay to identify small molecule antagonists of the glucocorticoid receptor (GR) signaling pathway - cell viability counter screen (AID 720693). Also: nearly all actives have a fitted effect of over 55% in size. Also: potency is read from the fitted curve at half-maximal effect.
Assay [10] is described as follows: qHTS assay for identifying genotoxic compounds that show differential cytotoxicity against isogenic chicken DT40 cell lines with known DNA damage response pathways - wild type cell line (AID 743012). Also: nearly all actives have a fitted effect of over 60% in size. Also: potency is read from the fitted curve at half-maximal effect. The method in brief: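 Wild-type DT40 cells (300/well) exposed to compounds for 40 hours at 37 C/5% CO2. Viability read by CellTiter-Glo luminescence after 30 min at room temperature.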

Assay [11] is described as follows: qHTS assay for identifying genotoxic compounds that show differential cytotoxicity against isogenic chicken DT40 cell lines with known DNA damage response pathways - Rev3 mutant cell line (AID 743014). Also: nearly all actives have a fitted effect of over 55% in size. Also: potency is read from the fitted curve at half-maximal effect.
Assay [12] is described as follows: qHTS assay for identifying genotoxic compounds that show differential cytotoxicity against isogenic chicken DT40 cell lines with known DNA damage response pathways - Rad54/Ku70 mutant cell line (AID 743015). Also: nearly all actives have a fitted effect of over 60% in size. Also: potency is read from the fitted curve at half-maximal effect.
Assay [13] in a line: qHTS assay to identify small molecule antagonists of the androgen receptor (AR) signaling pathway - cell viability counter screen (AID 743033; also: nearly all actives have a fitted effect of over 45% in size; also: potency is read from the fitted curve at half-maximal effect).
Assay [14] can be described thus: qHTS assay to identify small molecule antagonists of the androgen receptor (AR) signaling pathway using the MDA cell line - cell viability counter screen (AID 743041; also: nearly all actives have a fitted effect of over 45% in size; also: potency is read from the fitted curve at half-maximal effect). The essentials: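 Same-well cytotoxicity was assessed by CellTiter-Fluor in MDA-kb2 AR-luc cells after 16 h of compound treatment under R1881 agonism.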
The target of assay [15] is Androgen receptor (Homo sapiens) (UniProt P10275). Put plainly: qHTS assay to identify small molecule agonists of the androgen receptor (AR) signaling pathway using the MDA cell line (AID 743040; also: % is scaled to controls: 0 for no effect and ±100 for the full control effect; nearly all actives have a fitted effect of over 20% in size). The method in brief: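 Human breast carcinoma MDA-kb2 reporter cells (MMTV-luc, AR/GR elements) were treated for 16 h at 37C in 0% CO2 following a 5 h settling period. Signal was quantified by ONE-Glo luminescence.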

For assay [16] the target is unchanged. Put plainly: qHTS assay to identify small molecule antagonists of the androgen receptor (AR) signaling pathway using the MDA cell line (AID 743042; also: potency is read from the fitted curve at half-maximal effect; nearly all actives have a fitted effect of over 55% in size). The method in brief:
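MDA-kb2 breast carcinoma cells carrying MMTV-luciferase (AR/GR responsive) were co-treated with compounds and the agonist R1881 for 16 h at 37C. Inhibition read as ONE-Glo luminescence; CellTiter-Fluor fluorescence measured in parallel for cytotoxicity.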

Assay [17] concerns the target Glucocorticoid receptor (Homo sapiens) (UniProt P04150). Put plainly: qHTS assay to identify small molecule antagonists of the glucocorticoid receptor (GR) signaling pathway (AID 720692; active = well fitted inhibition curve with a large enough effect in the signal ratio in the repeat runs, not every such curve was filed as active; the % refers to the signal ratio; also: potency is read from the fitted curve at half-maximal effect). The essentials: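 GR-bla HeLa cells carrying a GRE-driven beta-lactamase reporter received compound after 4 h plating, then dexamethasone (5 nM final). After 18 h at 37C, the FRET substrate was loaded for 2 h at room temperature and fluorescence read.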

Assay [18] shares this target. Put plainly: qHTS assay to identify small molecule agonists of the glucocorticoid receptor (GR) signaling pathway (AID 720691; active = well fitted activation curve with a large enough effect in the signal ratio in the repeat runs, not every such curve was filed as active; the % refers to the signal ratio; also: % is scaled to controls: 0 for no effect and ±100 for the full control effect). The settings on record: GR-bla HeLa, beta-lactamase reporter ratio, 18 h; activation: at 62.4 µM (top of the series). The method in brief:
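GR-bla HeLa cells carrying a GRE-driven beta-lactamase reporter, exposed to compounds for 18 h at 37 C. Reporter activation read as fluorescence after 2 h with LiveBLAzer B/G FRET substrate at room temperature.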

The target of assay [19] is Androgen receptor (Homo sapiens) (UniProt P10275). Put plainly: qHTS assay to identify small molecule antagonists of the androgen receptor (AR) signaling pathway (AID 743035; active = well fitted inhibition curve with a large enough effect in the signal ratio in the repeat runs, not every such curve was filed as active; the % refers to the signal ratio; also: % is scaled to controls: 0 for no effect and ±100 for the full control effect). The essentials: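 HEK293 cells stably carrying UAS-beta-lactamase reporter, 2,000/well, given compounds plus R1881 agonist and incubated 16 h at 37C. LiveBLAzer B/G FRET substrate then added for 2 h at room temperature before fluorescence reading.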

Assay [20] has the same target. Put plainly: qHTS assay to identify small molecule agonists of the androgen receptor (AR) signaling pathway (AID 743036; active = well fitted activation curve with a large enough effect in the signal ratio in the repeat runs, with a control signal flat, not every such curve was filed as active; the % refers to the signal ratio; also: % is scaled to controls: 0 for no effect and ±100 for the full control effect). The method in brief: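 Activation was read as beta-lactamase FRET signal from LiveBLAzer B/G substrate, added for 2 h at room temperature. Before that, GeneBLAzer AR-UAS-bla GripTite (HEK293) cells had 16 h compound exposure at 37C.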

SMILES strings stand for the structures. “And” between values parts separate entries of the source, which are not always exact repeats. Identical values can stand only once. Inconclusive results are not listed. The source holds several records for some structures; these can differ, active in one and inactive in another. The source made the active and inactive calls. Unless noted, calls follow the shape of the dose curve; as a rule, active = well fitted curve in the direction sought with a large enough effect in the repeat runs; inconclusive = weak or mixed curves; inactive = no such curve, though single readings can be large; an effect the other way counts as inactive or inconclusive.

Glucocorticoid receptor (Homo sapiens), sequence (P04150 whole entry, looked up): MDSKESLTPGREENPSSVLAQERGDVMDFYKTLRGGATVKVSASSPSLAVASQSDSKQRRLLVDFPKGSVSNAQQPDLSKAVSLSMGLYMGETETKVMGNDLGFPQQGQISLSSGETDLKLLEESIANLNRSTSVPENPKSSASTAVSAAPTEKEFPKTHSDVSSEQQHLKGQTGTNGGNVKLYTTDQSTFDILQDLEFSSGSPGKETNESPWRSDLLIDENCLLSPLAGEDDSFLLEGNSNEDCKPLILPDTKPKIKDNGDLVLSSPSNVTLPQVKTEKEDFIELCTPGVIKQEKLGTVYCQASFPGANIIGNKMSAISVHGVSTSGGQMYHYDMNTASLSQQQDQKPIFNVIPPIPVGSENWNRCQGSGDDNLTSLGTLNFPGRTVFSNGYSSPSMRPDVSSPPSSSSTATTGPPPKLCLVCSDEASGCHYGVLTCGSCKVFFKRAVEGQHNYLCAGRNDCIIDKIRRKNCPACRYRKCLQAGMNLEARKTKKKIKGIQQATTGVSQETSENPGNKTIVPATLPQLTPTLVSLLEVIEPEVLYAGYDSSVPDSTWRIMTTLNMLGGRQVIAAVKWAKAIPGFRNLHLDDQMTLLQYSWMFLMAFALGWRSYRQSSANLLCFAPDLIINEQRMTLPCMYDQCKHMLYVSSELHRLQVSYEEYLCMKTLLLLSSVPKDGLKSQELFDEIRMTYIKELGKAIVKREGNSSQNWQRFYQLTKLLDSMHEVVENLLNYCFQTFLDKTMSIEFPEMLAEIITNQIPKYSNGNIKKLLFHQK
Androgen receptor (Homo sapiens), sequence (P10275 whole entry, looked up): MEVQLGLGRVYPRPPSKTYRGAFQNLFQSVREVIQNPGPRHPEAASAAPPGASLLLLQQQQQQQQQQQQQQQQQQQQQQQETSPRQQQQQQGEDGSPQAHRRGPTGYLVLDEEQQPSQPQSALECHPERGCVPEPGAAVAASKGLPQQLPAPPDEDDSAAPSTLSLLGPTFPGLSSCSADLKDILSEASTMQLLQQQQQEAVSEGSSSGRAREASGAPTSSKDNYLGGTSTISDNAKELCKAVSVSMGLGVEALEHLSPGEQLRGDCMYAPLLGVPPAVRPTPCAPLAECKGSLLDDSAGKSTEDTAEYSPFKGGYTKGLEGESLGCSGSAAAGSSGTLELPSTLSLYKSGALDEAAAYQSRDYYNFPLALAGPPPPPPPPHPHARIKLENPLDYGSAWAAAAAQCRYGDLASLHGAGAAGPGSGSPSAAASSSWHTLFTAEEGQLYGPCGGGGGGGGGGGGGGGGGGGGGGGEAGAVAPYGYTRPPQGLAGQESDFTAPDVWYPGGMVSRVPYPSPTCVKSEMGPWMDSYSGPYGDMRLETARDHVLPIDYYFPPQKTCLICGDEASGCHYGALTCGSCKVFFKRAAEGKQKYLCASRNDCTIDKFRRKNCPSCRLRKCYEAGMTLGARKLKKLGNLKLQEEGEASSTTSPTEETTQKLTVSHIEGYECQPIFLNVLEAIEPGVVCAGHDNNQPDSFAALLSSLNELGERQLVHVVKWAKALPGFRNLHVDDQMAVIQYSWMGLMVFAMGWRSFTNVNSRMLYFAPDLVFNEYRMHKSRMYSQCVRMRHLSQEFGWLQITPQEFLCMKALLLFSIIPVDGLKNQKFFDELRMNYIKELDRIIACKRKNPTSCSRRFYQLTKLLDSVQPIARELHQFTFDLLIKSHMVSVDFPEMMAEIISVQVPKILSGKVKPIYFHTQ

With `CC=O`, the Potency entry in [1], in assay [2], in assay [3], in [4], in assay [5] and in [6] was “inactive” each time. The Potency result in assay [7] and in assay [8] was “inactive” in each case. Also, the Potency in assay [9] is 25.7 µM (active); in assay [10], 0.0717 µM (active); in assay [11], 0.057 µM (active); in [12], 0.0717 µM (active); in assay [13] it was 22.9 µM (active); in [14], 63.9 µM (active).
Regarding `CCCCCCOc1cc(C)c(O)c(C)c1C`, the Potency result in [1], in assay [2], in assay [3], in assay [4], in assay [5] and in [6] was “inactive” in each case. Further, the Potency result in assay [7], in assay [8] and in assay [14] was “inactive” each time. Moreover, the Potency is 49.6 µM (active) in assay [9], 19.6 µM (active) in [10], 22 µM (active) in assay [11] and 15.5 µM (active) in [12].
Consider `ClC/C=C\CCl`, for which the Potency result in [1], in assay [2], in assay [3], in [4], in assay [5] and in assay [6] was “inactive” each time. The Potency result in assay [7], in assay [8], in assay [9], in [10], in [11] and in assay [12] was “inactive” in each case. Moreover, the Potency entry in [13] and in [14] was “inactive” in each case.
With `CO[C@H]1C=CO[C@@]2(C)Oc3c(C)c(O)c4c(O)c(cc(O)c4c3C2=O)NC(=O)/C(C)=C\C=C/[C@H](C)[C@H](O)[C@@H](C)[C@@H](O)[C@@H](C)[C@H](OC(C)=O)[C@@H]1C`, the Potency result in assay [1], in assay [2], in [3], in [4], in assay [5] and in assay [6] was “inactive” in each case. Moreover, the Potency result in [7], in assay [8] and in [9] was “inactive” throughout. Further, the Potency result is “inactive and 6.91 µM (active)” in assay [11]; “inactive and 12.3 µM (active)” in assay [12]; “inactive and 49.3 µM (active)” in [13].
As for `CCCCCCCCCCCCN(CCO)CCO`, the Potency entry in assay [1], in assay [2], in assay [3], in [4], in [5] and in assay [6] was “inactive” each time. For the same compound, the Potency result in [7], in assay [8] and in [15] was “inactive” in each case. The Potency in [9] is 34.5 µM (active); in assay [10], 0.86 µM (active); in assay [11], 0.172 µM (active); in assay [12] it was 0.609 µM (active); in assay [13] it was 43.5 µM (active); in assay [14], 19.3 µM (active). Further, the Potency in assay [16] is 15.3 µM (active).
Consider `Clc1ccc(C(c2ccccc2Cl)C(Cl)Cl)cc1` (stereo not drawn), for which the Potency entry in [1], in assay [2], in [3], in assay [4], in assay [5] and in assay [6] was “inactive” throughout. Besides, the Potency result in [7], in [8], in assay [9], in assay [13] and in assay [14] was “inactive” each time. Also, the Potency is 10.7 µM (active) and 27.5 µM (active) in [17]; 23.7 µM (active) in [10]; 29.8 µM (active) and 48.6 µM (active) in [11]; 26.6 µM (active) and 43.3 µM (active) in assay [12].
Turning to `Cc1nc(Nc2ncc(C(=O)Nc3c(C)cccc3Cl)s2)cc(N2CCN(CCO)CC2)n1`, the Potency entry in assay [1], in [2], in assay [3], in [4], in assay [5] and in assay [6] was “inactive” in each case. The Potency entry in [7], in [8], in assay [9] and in assay [13] was “inactive” throughout. Moreover, the Potency in [11] is 9.44 µM (active); in assay [12], 6.68 µM (active).
Regarding `Cc1c(C(=O)O)cccc1[N+](=O)[O-]`, the Potency entry in assay [1], in [2], in assay [3], in [4], in assay [5] and in assay [6] was “inactive” each time. Besides, the Potency entry in [7], in assay [8], in [18], in assay [19] and in assay [14] was “inactive” each time. In [20], the call was inactive.
For `CN(C)CCCN1c2ccccc2CCc2ccccc21`, the Potency result in [1], in [2], in assay [3], in assay [4], in assay [5] and in assay [6] was “inactive” in each case. Also, the Potency entry in [7], in assay [8], in [9] and in assay [14] was “inactive” throughout. Besides, the Potency is 23.7 µM (active) and 9.69 µM (active) in assay [11]; 29.8 µM (active) and 9.69 µM (active) in [12].
For `C[C@@]12C(=O)OC(=O)[C@]1(C)C1CCC2O1`, the fluorescence, % of fluorescein in assay [1] was 0.0141% [at 18.6 µM] (inactive). Also, the fluorescence, % of fluorescent control in assay [2] is -0.101% [at 18.6 µM] (inactive); in assay [4], 0.092% [at 18.6 µM] (inactive); in assay [6], -0.0149% [at 18.6 µM] (inactive); in assay [8], -0.0452% [at 18.6 µM] (inactive). The activity change in [3] is -0.057% [at 18.6 µM, stronger effect = higher value] (inactive). Further, in assay [5], the fluorescence, % of Rose Bengal is -0.0041% [at 18.6 µM] (inactive). Also, in assay [7], the fluorescence, % of fluorescein control was -0.0053% [at 18.6 µM] (inactive). The Potency in assay [9] is 1.29 µM (active); in assay [14], 3.35 µM (active). Further, the Potency result in assay [10], in assay [11] and in assay [12] was “inactive” in each case.
Regarding `Cc1c(-c2ccc(O)cc2)n(Cc2ccc(OCCN3CCCCCC3)cc2)c2ccc(O)cc12`, the Potency result in assay [1], in [2], in assay [3], in assay [4], in [5] and in [6] was “inactive” each time. For the same compound, the Potency entry in [7], in [8] and in [9] was “inactive” in each case. For the same compound, the Potency was 11.9 µM (active) in [10], 13.3 µM (active) in assay [11] and 13.3 µM (active) in assay [12].
Regarding `CC(C)=C1CC[C@@H](C)CC1=O`, the Potency entry in assay [1], in [2], in [3], in [4], in [5] and in [6] was “inactive” each time. For the same compound, the Potency entry in [7], in assay [8], in assay [9], in assay [11], in assay [12] and in [13] was “inactive” each time. The Potency result in assay [14] was “inactive”.
As to `CCCCCCCCCCOCC(O)CN` (stereo not drawn), the Potency result in assay [1], in [2], in [3], in assay [4], in assay [5] and in [6] was “inactive” each time. In addition, the Potency result in [7], in [8], in [13] and in assay [15] was “inactive” each time. Also, the Potency is 26.8 µM (active) in [17], 4.73 µM (active) in assay [10], 6.68 µM (active) in assay [11] and 7.5 µM (active) in assay [12]. For the same compound, the compound was classed as inactive in [20].
